FMDV inh: High Throughput Screening for Foot and Mouth Disease Virus Antivirals; 410,000 compounds, 1.2% hits; FMDV antiviral cell-based qHTS; Potency, µM (highest dose often 57.9 µM), inactives show top-dose activity change, negative = inhibition, actives largely listed as inhibitors; calls by dose curve; tested in HEK293T cells; further: read-out not given here; nearly all actives have a fitted effect of over 45% in size
Sm TGR block: qHTS Assay for the Inhibitors of Schistosoma Mansoni Peroxiredoxins; Schistosoma mansoni thioredoxin glutathione reductase (TGR), Q962Y6; purified TGR, DTNB reduction, TNB absorbance 405 nm; 360,000 compounds, 3% hits; Potency, µM (highest dose often 114 µM), inactives show at the top dose activity change, negative = inhibition, most hits filed as inhibitors; AID 485364, 2010; further: nearly all actives have a fitted effect of over 60% in size
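TGR 20 nM + NADPH 100 uM (dispensed conc.), cpd preinc 15 min RT; start with NADPH (500 uM addition) then DTNB (15 mM addition). Kinetic TNB absorbance, 405 nm filter. Four-parameter Hill fit across titration.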
RE007 growth inh: qHTS Assay for Inhibitors of the HIV-1 protein Vpr; 360,000 compounds, 0.21% hits; Potency, µM (doses to about 92.2 µM), for inactives: top-dose activity change, negative = less growth, hits mostly inhibitors; S. pombe RE007 Vpr strain, BacTiter-Glo ATP luminescence, 24 h; active means well fitted falling curve with a large enough effect; inconclusive means small, poorly fitted or top-dose-only effect; inactive means no such curve, though single readings can be large or run the other way; further: nearly all actives have a fitted effect of over 50% in size
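Fission yeast strain RE007, carrying one chromosomally integrated HIV-1 vpr copy, was seeded at OD 0.01 in PMG+AL medium with 23 nL pinned compound. After 24 h at 30 °C and 99% humidity, viability was read by BacTiter-Glo luminescence.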
TbPYK inhibitor: qHTS of Trypanosoma Brucei Inhibitors | Potency, µM (highest dose often 76.8 µM), for the others: at the highest dose activity, negative = inhibition, most hits filed as inhibitors | TbPYK enzyme, Kinase-Glo Plus ATP luminescence, 45 min | AID 624173, 2012 | 410,000 compounds, 0.12% hits | pyruvate kinase (Trypanosoma brucei), Q57TT1; further: nearly all actives have a fitted effect of over 50% in size
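Glycolytic pyruvate kinase of T. brucei was incubated with substrate, test compound and 130 uM ADP for 45 minutes at room temperature. Luminescent Kinase-Glo Plus signal was measured after 10 minutes.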
* hit, by the source's call; ? = inconclusive; . = no result shown; [ ] = another dose, or the depositor's remark. Hits are enriched below; roughly 3.7% of the tested compounds scored in any of these assays. Unless noted, the call rests on the fitted dose curve; in most records, active means well fitted curve in the direction sought with a large enough effect; inconclusive means small, poorly fitted or top-dose-only effect, or another doubt; inactive means no such curve, though single readings can be large; an effect the other way counts as inactive or inconclusive. On the % scale 0 is the no-effect control and ±100 the full control effect; potency means the concentration at half of the fitted maximal effect.

SMILES	FMDV inh	Sm TGR block	RE007 growth inh	TbPYK inhibitor
CCS(=O)(=O)N1CCC2(CC1)OC(=O)C(C)=C2C(=O)NCc1ccccc1C	27.9%	6.1%	.	2.2%
CCOC(=O)c1cc([N+](=O)[O-])cc([N+](=O)[O-])c1Sc1ncnc2nc[nH]c12	22.4µM*	.	11.8%	-28.1%
O=C(Nc1ccc2nc(-c3ccco3)c(-c3ccco3)nc2c1)N1CCCCCC1	-12.2%	0.708µM*	-1.4%	?
CSc1nc(O)c(C(c2ccc(C)cc2)c2c(O)nc(SC)[nH]c2=O)c(=O)[nH]1	-10.8%	44.7µM*	-8.3%	-9.5%
COc1ccccc1-c1cc(C(F)(F)F)nc(S(=O)(=O)CCCC(=O)N2CCOCC2)n1	22.4µM*	31.6µM*	-3.1%	0.2%
COCCNC(=O)c1ccc2nc(CCc3ccccc3)oc2c1	37.1%	8.4%	.	-2.3%
COC(=O)Cc1c(C)c2cc3c(c(C)c2oc1=O)OCN(CCc1ccc(F)cc1)C3	7.7%	-16.5%	.	7.5%
CCOc1ccc(C2c3c(oc4ccccc4c3=O)C(=O)N2CCCN2CCOCC2)cc1OCC (centres undefined)	1.9%	22.4µM*	8.1%	-9.1%
O=C1CSC(c2cn(-c3ccccc3)nc2-c2cccs2)N1Cc1ccccc1 (centres undefined)	.	-18.3%	.	.
O=C1C=C(Nc2cccc3cccnc23)c2ccccc2C1=O	28.2µM*	31.6µM*	-21.6%	-9.6%
COc1ccc(NC(=O)/C=C/c2ccc(Br)o2)cn1	-1.8%	11.2µM*	-10.0%	-30.2%
O=C1CCC/C(=N/Nc2ccc(Cl)cc2)C1	7.8%	12.6µM*	-12.1%	-8.8%
O=C(CSc1ccc(-c2ccco2)nn1)NC1CCCCC1	1.1%	8.91µM*	0.2%	-15.0%
Cn1c(=O)[nH]c(=O)c2c1nc(N1CCNCC1)n2Cc1ccccc1	-4.2%	?	-8.0%	2.9%
CC1=C(c2ccc(Cl)cc2)[N+](=O)C(C)(C)N1[O-]	-5.7%	20µM*	-9.3%	-9.5%
CCc1nnc2c(N3CCN(c4cc(Cl)ccc4C)CC3)nc3ccccc3n12	1.8%	0.0%	.	-1.1%[15.4 µM]
CCOC(=O)c1c(C)c(-c2ccccc2)n(CC(=O)NCCc2cccc(C)c2)c1C	-9.9%	-6.7%	.	-1.4%
COc1ccc(C2NC3=C(CCCC3)C(C#N)(C#N)C2(C#N)C#N)cc1 (centres undefined)	.	1.78µM*	.	.
CSc1nc(O)c(C(c2ccccc2)c2c(O)nc(SC)[nH]c2=O)c(=O)[nH]1	6.2%	7.94µM*	2.5%	-13.9%
O=C1CSC(c2cn(-c3ccccc3)nc2-c2cc3ccccc3oc2=O)N1Cc1ccco1 (centres undefined)	-8.5%	22.4µM*	-13.6%	2.5%
[O-][n+]1onc2c1CCC(=N/O)/C2=N\Nc1ccccc1	.	17.8µM*	.	.
CC(C)N(C)C1CCN(S(=O)(=O)c2ccc3[nH]c(=O)ccc3c2)CC1	-15.4%	50.1µM*	.	-5.4%
Cc1cc(C(=O)N2CCCC(C(=O)c3ccc4ccccc4c3)C2)nn1C (centres undefined)	-29.4%	-2.4%	8.5%	-3.7%
Cc1cc(C)c(C(=O)/C=C/c2ccc(C(C)C)cc2)c(=O)[nH]1	31.6µM*	-2.7%	-4.5%	1.4%
CC1(C)CC(=O)C(C=NCCN2CCN(C3CC(=O)N(c4ccc(Br)cc4)C3=O)CC2)=C(O)C1 (centres undefined)	-22.7%	50.1µM*	?	1.9%
SMILES	FMDV inh	Sm TGR block	RE007 growth inh	TbPYK inhibitor
C=CCNCC#CCOc1ccc(OC)cc1	9.0%	?	0.0%	-2.2%
COc1ccc(-n2nc3c(c2NC(=O)c2ccc(Br)o2)CS(=O)(=O)C3)cc1	-15.8%	35.5µM*	11.9%	0.4%
C/C(=N\NC(=O)c1ccccc1NC(=O)c1ccc(Cl)cc1)c1ccncc1	3.16µM*	-3.9%	3.98µM*	?
N#Cc1cn(-c2ccccc2)nc1-c1ccc2c(c1)OCCO2	0.0%	-2.6%	11.6%	-2.6%
Cc1ccc(NC(=O)O/N=C/c2c(C)nn(C(C)(C)C)c2C)cc1Cl	0.0126µM*	-3.1%	2.5%	2.1%
NC(=O)c1ccsc1NC(=O)CCS(=O)(=O)c1ccc(Cl)cc1	0.0%	3.16µM*	6.4%	1.0%
CCOC(=O)c1ccc(NC(=O)CN2CCN(CCN=CC3=C(O)CC(C)(C)CC3=O)CC2)cc1	-5.4%	?	51.9%	2.6%
O=C(Nc1nonc1-c1ccc(Br)cc1)c1ccco1	-17.3%	1.1%	.	-1.7%
Fc1ccc(Br)cc1C1C=C(c2ccc(Br)s2)Nc2ncnn21 (centres undefined)	?	1.26µM*	-16.1%	1.0%
Cc1ccc(-n2nc(C)c3c(C)c(CCC(=O)NCc4ccccc4Cl)c(C)nc32)cc1	-12.7%	-1.6%	.	-5.3%
Cc1cc(C)c(NC(=O)CN(CC(=O)O)CC(=O)O)c(C)c1Br	.	.	.	-6.3%
O=C(/C=C/c1ccc(Cl)cc1)c1cccnc1	-7.4%	14.1µM*	28.2µM*	-10.3%
COc1ccc(C2c3c(oc4ccc(Cl)cc4c3=O)C(=O)N2CCN2CCOCC2)cc1 (centres undefined)	-7.5%	-30.8%	5.4%	-3.4%
Cc1ccnc(SC2CC(=O)N(c3ccc(C(C)C)cc3)C2=O)n1 (centres undefined)	-20.3%	?	6.1%	-7.8%
O=C(/C=C/c1ccccc1Cl)c1ccc(O)cc1	13.4%	44.7µM*	-4.7%	-4.5%
O=C(CSc1ccc(-c2ccco2)nn1)N1CCCCCC1	0.0%	25.1µM*	-5.9%	-7.5%
COc1ccc(C2=CC(c3c(C)nn(-c4ccccc4)c3Cl)n3nnnc3N2)cc1OC (centres undefined)	17.8µM*	17.8µM*	18.2%	-7.1%
O=C1CSC(c2cn(-c3ccccc3)nc2-c2cc3ccccc3o2)N1Cc1ccccc1 (centres undefined)	2.0%	-11.2%	3.8%	-0.5%
O=C(NCC(c1ccco1)S(=O)(=O)c1cccs1)c1ccccc1F (centres undefined)	14.4%	11.2µM*	.	-2.0%
O=C(CCl)c1ccc(Cc2ncc(C(F)(F)F)cc2Cl)s1	25.1µM*	8.91µM*	5.5%	-4.0%
CCN(CC)c1ccc(/C=C/C(=O)c2cccnc2)cc1	-11.7%	4.1%	18.7%	-3.2%
CCCOc1ccc(N2C(=O)CC(N3CCN(CCN=CC4=C(O)CC(C)(C)CC4=O)CC3)C2=O)cc1 (centres undefined)	-4.5%	.	?	3.9%
Cc1ccc(CN2CCC(C3(c4ccccn4)NC(=O)N(CC4CCCO4)C3=O)CC2)cc1C (centres undefined)	-5.1%	.	.	.
Cc1ccc(-c2nc(-c3cc4cccc(OCc5cccc(F)c5)c4oc3=O)no2)cc1	-0.6%	14.9%	.	1.3%
COc1ccc(C(=O)CCS(=O)(=O)c2ccc(C)cc2)cc1OC	?	0.447µM*	?	-4.3%
Cc1ccc(Cn2c(SCC(=O)NCc3ccccc3)nc3ccsc3c2=O)cc1	-17.9%	0.3%	.	-8.9%
Cc1ccc(S(=O)(=O)CCC(=O)c2ccc(O)cc2O)cc1	-24.4%	0.447µM*	?	0.5%
CC(=O)NC(C)C(=O)OCC(=O)Nc1ccc(Br)cc1 (centres undefined)	0.9%	11.8%	-14.7%	5.3%

Screening results: PubChem, National Center for Advancing Translational Sciences (NCATS)
